# Data as given in PubChem BioAssay (Tox21).
# Inconclusive results are not listed. The source made the active and inactive calls. Calls follow the shape of the dose curve; as a rule, active = well fitted cell-killing curve with a large enough effect in the repeat runs; inconclusive = weak or mixed curves, or effect the other way; inactive = flat fitted curve, though single readings scatter.
# Test: qHTS RealTime-Glo MT Cell Viability Assay in HepG2 cells - 0 hour (AID 1224889); also: nearly all actives have a fitted effect of over 50% in size
# Conditions: RealTime-Glo luminescence; series mostly up to 76.8 µM; activity change, negative = cytotoxicity: at the top concentration
# Source text: U.S. Tox21 Program National Center for Advancing Translational Sciences [NCATS] NIH Chemical Genomics Center [NCGC] U.S. Environmental Protection Agency [EPA] National Institutes of Environmental Health Sciences [NIEHS] National Toxicology Program [NTP] U.S. Food and Drug Administration [FDA] Tox21 Assay Overview: Measure of cell viability is critical in the cell-base assay. Analysis of cell viability is necessary for the characterization of cell responses to cytotoxic drugs and environmental stress. A RealTime-Glo MT Cell Viability Assay to monitor cell viability in real time of continues cell culture during 40 hours of compound treatment was used to screen Tox21 10K library compounds in HepG2 cells. The RealTime-Glo MT Cell Viability Assay is a nonlytic, homogeneous, bioluminescent method to measure cell viability in real time using a simple, plate-based method. The assay involves adding NanoLuc luciferase and a cell-permeant prosubstrate to cells in culture. Viable cells reduce the proprietary prosubstrate to generate a substrate for NanoLuc luciferase. This substrate diffuses from cells into the surrounding culture medium, where it is rapidly used by the NanoLuc Enzyme to produce a luminescent signal. The signal correlates with the number of viable cells, making the assay well suited for cytotoxicity studies.
# Tox21 Assay Protocol Summary: The mixture of HepG2 cell suspension and reagents were dispensed at 600cells/6 ul/well in 1536-well tissue culture treated black solid bottom plates using a Multidrop dispenser. After the assay plates were incubated at a 37 C/5% CO2 incubator for 5 hours, 23 nL of compounds dissolved in DMSO, positive and negative controls was transferred to the assay plate by a pintool work station. The plates were incubated at 37 C for 40 hours. The luminescence intensity were measured at 0h, 8h, 16h, 24h, 32h and 40h time points using ViewLux plate reader during compound treatment.
# % is scaled to controls: 0 for no effect and ±100 for the full control effect.
row,Compound,"activity change, negative = cytotoxicity"
1,C=COCCOCCOCCOC=C,-5.21% (inactive)
2,CCCN1C[C@H](CSC)C[C@@H]2c3cccc4[nH]cc(c34)C[C@H]21,1.37% [at 35.3 µM] (inactive)
3,Nc1ccc([N+](=O)[O-])c(N)c1,-0.133% (inactive)
4,CC1(C)S[C@@H]2[C@H](N=CN3CCCCCC3)C(=O)N2[C@H]1C(=O)O,-0.3% [at 35.3 µM] (inactive)
5,Cc1ccccc1OCC(O)CO (stereo not given),-1.49% [at 35.3 µM] (inactive)
6,O=C(Nc1ccc(Cl)c(Cl)c1)C1CC1,4.5% [at 35.3 µM] (inactive)
7,Oc1ccccc1-c1nnco1,1.07% [at 35.3 µM] (inactive)
8,CC(C)NCC(O)COc1ccc(COCCOC(C)C)cc1 (stereo not given),4.58% [at 35.3 µM] (inactive)
9,C=CC(OCC)OCC,2.5% (inactive)
10,C=C(C)C(=O)OCCN(CC)CC,3.22% (inactive)
11,O=C(O)c1ccc(Cl)cc1Cl,-0.128% (inactive)
12,CCCCCCN,-4.2% (inactive)
13,O=C(CS(=O)Cc1ccco1)NC/C=C\COc1cc(CN2CCCCC2)ccn1 (stereo not given),0.633% [at 35.3 µM] (inactive)
14,CC(=C(CCOC(=O)C(C)C)SSC(CCOC(=O)C(C)C)=C(C)N(C=O)Cc1cnc(C)nc1N)N(C=O)Cc1cnc(C)nc1N,5.21% [at 35.3 µM] (inactive)
15,CCCCCCCCSCC,0.0684% (inactive)
16,CC(=O)N[C@@H](CCC(=O)O)C(=O)O,-14.7% [at 35.3 µM] (inactive)
17,COc1cc2c(cc1OC)[C@@H]1CC(=O)[C@@H](CC(C)C)CN1CC2,-13.2% [at 35.3 µM] (inactive)
18,CCCCCCCCCCCCCC,-3.93% (inactive)
19,Oc1cn2c(n1)Nc1ccc(Cl)c(Cl)c1C2,-2.51% [at 15.8 µM] (inactive)
20,Nc1ccc2cc(S(=O)(=O)O)cc(O)c2c1,-26.5% (inactive)

row,Compound,"activity change, negative = cytotoxicity"
1,CC(C)OC(=O)CCCCC(=O)OC(C)C,0.593% (inactive)
2,CC(N)C(=O)OC(C)(C)Cc1ccc(Cl)cc1 (stereo not given),0.0643% [at 35.3 µM] (inactive)
3,CN(C)CCOCCO,-1.02% (inactive)
4,O=C(O)c1cc(Br)c(O)c(Br)c1,10.9% (inactive)
5,CC(CO)c1ccccc1 (stereo not given),1.58% (inactive)
6,COc1ccc2nc(SCc3ncc(C)c(OC)c3C)[nH]c2c1,-6.25% [at 35.3 µM] (inactive)
7,COc1cc(C(=S)N2CCOCC2)cc(OC)c1OC,-8.83% [at 35.3 µM] (inactive)
8,CC(=O)Nc1ccc(S(=O)(=O)Nc2ccc([N+](=O)[O-])cc2)cc1,-1.7% [at 35.3 µM] (inactive)
9,Cc1cccc2nccnc12,-2.83% (inactive)
10,O=C1c2ccccc2C(=O)c2cc(S(=O)(=O)O)ccc21,-9.07% (inactive)
11,COc1ccc(-c2cc(=O)c3c(O)cc(O[C@@H]4O[C@H](CO[C@@H]5O[C@@H](C)[C@H](O)[C@@H](O)[C@H]5O)[C@@H](O)[C@H](O)[C@H]4O)cc3o2)cc1O,8.31% [at 35.3 µM] (inactive)
12,CC(C)C(=O)OCCc1ccccc1,9.46% (inactive)
13,O=C(CCNNC(=O)c1ccncc1)NCc1ccccc1,2.78% [at 35.3 µM] (inactive)
14,C=C(C)C(=O)OCCOP(=O)(O)OCCOC(=O)C(=C)C,3.5% (inactive)
15,CN1C(C)(C)CCCC1(C)C,-0.826% [at 35.3 µM] (inactive)
16,CC(C)CCCC(C)(C)O,-3.28% (inactive)
17,CCOc1cc(NC(C)=O)ccc1C(=O)OC,-7.55% [at 35.3 µM] (inactive)
18,O=C(O)c1cc(Cl)cc([N+](=O)[O-])c1Cl,4.83% (inactive)
19,Cc1cccc(OCC(O)CNC(C)(C)C)c1C (stereo not given),16.4% [at 35.3 µM] (inactive)
20,CCc1ccc(C=O)cc1,3.41% (inactive)
